# According to the supplement of paper PMC6555819:
# Key:
# Experiment in all cases: PBM binding z-score (relative to random genomic background probes); higher = stronger binding; sequences stand for … in GC…GCGATTGACAGCGTAGAATGAAGG
# [1] = system: PPARg:RXRa DBDmut IVT, anti-RXR (DBD mutation: RXRa K156A/R161A, NR concentration 270 nM, RXRa partner concentration 90 nM)
# How it was run: (§1)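 For binding z-scores, the reference was random background probes on custom Agilent 4×180K protein-binding microarrays. These arrays were incubated 1 h with ligand-free nuclear receptor dimers in PBS pH 7.4, 2% milk, 0.02% Triton X-100, 1 mM DTT, 0.2 mg/mL BSA and 0.4 mg/ml salmon testes DNA. Fluorescence was scanned after antibody detection of each partner (one per run) and regression-normalized.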
# [2] = system: PPARg:RXRa IVT, anti-PPARg (NR concentration 270 nM, RXRa partner concentration 90 nM)
# How it was run: as §1
# [3] = system: PPARg DBDmut:RXRa IVT, anti-PPARg (DBD mutation: PPARg1 K132A/R137A, NR concentration 270 nM, RXRa partner concentration 90 nM)
# How it was run: as §1
# [4] = system: PPARg DBDmut IVT, anti-PPARg (DBD mutation: PPARg1 K132A/R137A, NR concentration 270 nM)
# How it was run: as §1
# [5] = system: PPARg homodimer (NR concentration 180 nM)
# How it was run: as §1
# [6] = system: PXR:RXRa (NR concentration 270 nM, RXRa partner concentration 90 nM)
# How it was run: as §1
# [7] = system: PXR homodimer (NR concentration 270 nM)
# How it was run: as §1
# [8] = system: RARa:RXR (NR concentration 270 nM, RXRa partner concentration 90 nM)
# How it was run: as §1
# [9] = system: RARa homodimer (NR concentration 270 nM)
# How it was run: as §1
# [10] = system: RARb:RXRa (NR concentration 270 nM, RXRa partner concentration 90 nM)
# How it was run: as §1
sequence,measurement,setting,value
CATCCAAGGTCAAGGTCAGTGAAAGAGACTCGAA,PBM binding z-score,[1],3.78
same,PBM binding z-score,[2],5.22
same,PBM binding z-score,[3],1.93
same,PBM binding z-score,[4],0.636
same,PBM binding z-score,[5],4.53
same,PBM binding z-score,[6],4.84
same,PBM binding z-score,[7],1.77
same,PBM binding z-score,[8],5.12
same,PBM binding z-score,[9],1.98
same,PBM binding z-score,[10],5.77
TCTTGTAGATCCAGCAGGTTAAGAAAGCCTGAGT,PBM binding z-score,[1],1.04
same,PBM binding z-score,[2],-0.258
same,PBM binding z-score,[3],-0.0441
same,PBM binding z-score,[4],-0.28
same,PBM binding z-score,[5],-0.955
same,PBM binding z-score,[6],0.35
same,PBM binding z-score,[7],0.226
same,PBM binding z-score,[8],0.259
same,PBM binding z-score,[9],-0.051
same,PBM binding z-score,[10],0.133
TAGCCTGGGTCATGCGGGCCAGTATAGTGTCGGC,PBM binding z-score,[1],0.519
same,PBM binding z-score,[2],2.76
same,PBM binding z-score,[3],-0.229
same,PBM binding z-score,[4],0.545
same,PBM binding z-score,[5],0.758
same,PBM binding z-score,[6],1.64
same,PBM binding z-score,[7],-0.615
same,PBM binding z-score,[8],2.42
same,PBM binding z-score,[9],-0.605
same,PBM binding z-score,[10],3.18
CCTTGCAGGCCAGGGTCACTCAAGCATTTCGCTT,PBM binding z-score,[1],1.64
same,PBM binding z-score,[2],1.87
same,PBM binding z-score,[3],-0.933
same,PBM binding z-score,[4],-1.48
same,PBM binding z-score,[5],0.75
same,PBM binding z-score,[6],2.65
same,PBM binding z-score,[7],-0.433
same,PBM binding z-score,[8],3.33
same,PBM binding z-score,[9],-0.43
same,PBM binding z-score,[10],2.79
CCTATAAGTTGACCATAAGGGCAACCGAAGCTCG,PBM binding z-score,[1],0.357
same,PBM binding z-score,[2],0.771
same,PBM binding z-score,[3],0.17
same,PBM binding z-score,[4],-0.0168
same,PBM binding z-score,[5],1.61
same,PBM binding z-score,[6],0.964
same,PBM binding z-score,[7],0.7
same,PBM binding z-score,[8],1.23
same,PBM binding z-score,[9],1.27
same,PBM binding z-score,[10],1.8
GGAACGAGGGCAATGTTGATAGCATCTGTCGACG,PBM binding z-score,[1],3.67
same,PBM binding z-score,[2],2.77
same,PBM binding z-score,[3],0.286
same,PBM binding z-score,[4],-0.167
same,PBM binding z-score,[5],0.467
same,PBM binding z-score,[6],0.63
same,PBM binding z-score,[7],0.108
same,PBM binding z-score,[8],0.572
same,PBM binding z-score,[9],-0.191
same,PBM binding z-score,[10],2.13
ACTAGTAGGCCAAGTTTGGGTCACTCAAACAAAG,PBM binding z-score,[1],5.38
same,PBM binding z-score,[2],4.97
same,PBM binding z-score,[3],0.793
same,PBM binding z-score,[4],0.699
same,PBM binding z-score,[5],0.944
same,PBM binding z-score,[6],0.935
same,PBM binding z-score,[7],-0.0858
same,PBM binding z-score,[8],1.74
same,PBM binding z-score,[9],-0.227
same,PBM binding z-score,[10],2.11
AGAATGAGGTTTTTAAGATCAGGGAATTGCGGTC,PBM binding z-score,[1],0.514
same,PBM binding z-score,[2],0.257
same,PBM binding z-score,[3],0.355
same,PBM binding z-score,[4],-0.0253
same,PBM binding z-score,[5],-0.582
same,PBM binding z-score,[6],-0.38
same,PBM binding z-score,[7],-0.508
same,PBM binding z-score,[8],-0.216
same,PBM binding z-score,[9],0.273
same,PBM binding z-score,[10],0.0304
ATCTCTAGGTAACCAAGTTCAGCGAATGCCGAAC,PBM binding z-score,[1],3.55
same,PBM binding z-score,[2],2.95
same,PBM binding z-score,[3],1.37
same,PBM binding z-score,[4],0.686
same,PBM binding z-score,[5],0.704
same,PBM binding z-score,[6],2.02
same,PBM binding z-score,[7],1.3
same,PBM binding z-score,[8],1.04
same,PBM binding z-score,[9],0.165
same,PBM binding z-score,[10],1.34
